# Experimental data published in article PMC13541613, “GHT-SELEX demonstrates unexpectedly high intrinsic sequence specificity and complex DNA binding of many human transcription factors”.
# Molecular target: ZNF721 full-length (Homo sapiens, UniProt Q8TF20-2 1-923)
# Test: HT-SELEX; 20 mM HEPES pH 7, 140 mM KCl, 5 mM NaCl, 1 mM K2HPO4, 2 mM MgSO4, 100 uM EGTA, ZnSO4, 0.1% Tween20; room temperature, 1 h; high values mean tight binding
# Settings: protein: ivt; tags: eGFP (N-terminal); dsDNA, one strand shown
# Summary of the method: (§1)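 A tagged transcription factor, either full-length or its DNA-binding-domain fragment, was made in HEK293 lysate or cell-free extract, immobilised on beads and incubated with a randomized 40-base DNA library for 1 h at room temperature in HEPES/KCl low-stringency buffer containing Tween20. Washed beads were heat-eluted, and the bound DNA was PCR-amplified over successive cycles and Illumina-sequenced at ~3 million 60 bp reads per sample. The binding signal is the relative k-mer count in selected reads, where a higher value means tighter binding.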
# Sequence of ZNF721 full-length (Q8TF20 other isoform, or with tags, fused parts or gaps): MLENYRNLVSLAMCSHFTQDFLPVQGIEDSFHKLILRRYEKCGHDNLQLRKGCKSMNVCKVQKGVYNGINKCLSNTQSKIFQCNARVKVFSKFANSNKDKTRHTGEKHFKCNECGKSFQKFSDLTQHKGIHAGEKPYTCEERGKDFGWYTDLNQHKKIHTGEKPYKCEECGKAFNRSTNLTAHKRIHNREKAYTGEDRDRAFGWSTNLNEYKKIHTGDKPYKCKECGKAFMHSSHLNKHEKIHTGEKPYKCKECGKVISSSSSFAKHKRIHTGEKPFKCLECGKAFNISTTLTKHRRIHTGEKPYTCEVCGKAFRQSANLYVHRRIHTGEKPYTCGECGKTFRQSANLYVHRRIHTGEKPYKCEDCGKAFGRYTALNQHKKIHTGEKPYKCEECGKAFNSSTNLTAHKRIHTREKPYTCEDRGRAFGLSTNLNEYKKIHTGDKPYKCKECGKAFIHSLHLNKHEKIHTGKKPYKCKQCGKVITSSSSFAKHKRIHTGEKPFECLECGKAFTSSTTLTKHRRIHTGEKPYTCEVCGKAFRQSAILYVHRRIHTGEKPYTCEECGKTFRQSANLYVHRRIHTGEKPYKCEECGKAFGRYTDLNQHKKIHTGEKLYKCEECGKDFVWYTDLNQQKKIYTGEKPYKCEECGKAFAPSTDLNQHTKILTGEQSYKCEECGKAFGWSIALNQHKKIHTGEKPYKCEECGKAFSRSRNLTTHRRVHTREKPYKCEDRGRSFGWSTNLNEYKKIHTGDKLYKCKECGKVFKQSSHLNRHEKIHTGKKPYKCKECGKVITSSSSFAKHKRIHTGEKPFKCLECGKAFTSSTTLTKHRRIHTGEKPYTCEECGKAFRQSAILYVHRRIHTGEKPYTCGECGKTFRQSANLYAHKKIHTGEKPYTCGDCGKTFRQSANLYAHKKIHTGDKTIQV
row,Sequence,binding signal
1,CCGCCCGCCC,0.136 relative 10-mer count
2,AAAAAAGGTA,0.109 relative 10-mer count
3,AGGGTGGGTG,0.158 relative 10-mer count
4,CCCGCCCCCC,0.264 relative 10-mer count
5,AGCAGTACCA,0.118 relative 10-mer count
6,CCCCCCCCTC,0.167 relative 10-mer count
7,CCCGCCCTCC,0.158 relative 10-mer count
8,AAAAGCATAC,0.149 relative 10-mer count
9,CCCGCCCCTC,0.127 relative 10-mer count
10,ACCTCCCCAC,0.108 relative 10-mer count
11,CCCACACCCA,0.107 relative 10-mer count
12,AAAGAAGCTA,0.132 relative 10-mer count
13,AAAAGCGTAC,0.118 relative 10-mer count
14,ACCGCCCCCC,0.135 relative 10-mer count
15,AAAAAGAGCA,0.108 relative 10-mer count
16,CAGCGTATCC,0.324 relative 10-mer count
17,CGCTTCATAC,0.265 relative 10-mer count
18,CCCACCCGAC,0.114 relative 10-mer count
19,CAAAAAAAAG,0.269 relative 10-mer count
20,CCCCAACCCA,0.13 relative 10-mer count

row,Sequence,binding signal
1,CCCACCCCGC,0.212 relative 10-mer count
2,CCCCTCCCTC,0.159 relative 10-mer count
3,CCCCACTCCC,0.157 relative 10-mer count
4,CCGCCCACCC,0.268 relative 10-mer count
5,GCCCCACCAC,0.137 relative 10-mer count
6,CCCCTCCCCA,0.188 relative 10-mer count
7,CCCACCCCGA,0.132 relative 10-mer count
8,CCCCCGCCGC,0.128 relative 10-mer count
9,ACCCTCCCCA,0.105 relative 10-mer count
10,CAAAAAAACA,0.365 relative 10-mer count
11,CCGCCCCCAC,0.178 relative 10-mer count
12,CCAACCCACC,0.171 relative 10-mer count
13,CCACCCCACG,0.131 relative 10-mer count
14,AGGGTTTCCA,0.106 relative 10-mer count
15,CGCCCACCAC,0.138 relative 10-mer count
16,CCCCTTCCCC,0.162 relative 10-mer count
17,CCCCCCCTCC,0.208 relative 10-mer count
18,CCATCCCACC,0.138 relative 10-mer count
19,GGTGGGGGGA,0.186 relative 10-mer count
20,CAAAAAAGCA,0.259 relative 10-mer count

# Molecular target: ZNF721 DBD1 (Homo sapiens, UniProt Q8TF20-2 29-461)
# Test: as above
# Settings: protein: ivt; tags: eGFP (N-terminal); dsDNA, one strand shown
# Summary of the method: as §1
# Sequence of ZNF721 DBD1 (Q8TF20 17-449): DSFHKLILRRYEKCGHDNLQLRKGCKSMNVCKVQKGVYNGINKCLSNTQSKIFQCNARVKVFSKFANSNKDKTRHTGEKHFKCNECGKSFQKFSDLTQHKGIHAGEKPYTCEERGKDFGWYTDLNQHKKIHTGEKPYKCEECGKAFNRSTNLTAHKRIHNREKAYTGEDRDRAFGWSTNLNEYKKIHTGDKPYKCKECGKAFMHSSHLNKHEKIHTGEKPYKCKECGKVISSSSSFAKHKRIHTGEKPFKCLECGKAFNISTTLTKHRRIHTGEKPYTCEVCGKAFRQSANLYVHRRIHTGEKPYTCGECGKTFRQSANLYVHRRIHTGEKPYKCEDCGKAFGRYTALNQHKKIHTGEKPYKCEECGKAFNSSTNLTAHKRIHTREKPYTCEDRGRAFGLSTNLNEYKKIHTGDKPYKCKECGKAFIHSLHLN
row,Sequence,binding signal
1,CCGCCCGCCC,0.00495 relative 10-mer count
2,AAAAAAGGTA,0.00752 relative 10-mer count
3,AGGGTGGGTG,0.0094 relative 10-mer count
4,CCCGCCCCCC,0.00982 relative 10-mer count
5,AGCAGTACCA,0.0341 relative 10-mer count
6,CCCCCCCCTC,0.00619 relative 10-mer count
7,CCCGCCCTCC,0.00803 relative 10-mer count
8,AAAAGCATAC,0.0247 relative 10-mer count
9,CCCGCCCCTC,0.00633 relative 10-mer count
10,ACCTCCCCAC,0.00422 relative 10-mer count
11,CCCACACCCA,0.00468 relative 10-mer count
12,AAAGAAGCTA,0.109 relative 10-mer count
13,AAAAGCGTAC,0.0294 relative 10-mer count
14,ACCGCCCCCC,0.00642 relative 10-mer count
15,AAAAAGAGCA,0.0078 relative 10-mer count
16,CAGCGTATCC,0.00174 relative 10-mer count
17,CGCTTCATAC,0.363 relative 10-mer count
18,CCCACCCGAC,0.00449 relative 10-mer count
19,CAAAAAAAAG,0.0321 relative 10-mer count
20,CCCCAACCCA,0.00482 relative 10-mer count

row,Sequence,binding signal
1,CCCACCCCGC,0.0094 relative 10-mer count
2,CCCCTCCCTC,0.00789 relative 10-mer count
3,CCCCACTCCC,0.00688 relative 10-mer count
4,CCGCCCACCC,0.0089 relative 10-mer count
5,GCCCCACCAC,0.00555 relative 10-mer count
6,CCCCTCCCCA,0.00734 relative 10-mer count
7,CCCACCCCGA,0.00404 relative 10-mer count
8,CCCCCGCCGC,0.00436 relative 10-mer count
9,ACCCTCCCCA,0.00509 relative 10-mer count
10,CAAAAAAACA,0.00349 relative 10-mer count
11,CCGCCCCCAC,0.00821 relative 10-mer count
12,CCAACCCACC,0.00642 relative 10-mer count
13,CCACCCCACG,0.00495 relative 10-mer count
14,AGGGTTTCCA,0.00128 relative 10-mer count
15,CGCCCACCAC,0.00569 relative 10-mer count
16,CCCCTTCCCC,0.00702 relative 10-mer count
17,CCCCCCCTCC,0.00982 relative 10-mer count
18,CCATCCCACC,0.00697 relative 10-mer count
19,GGTGGGGGGA,0.00904 relative 10-mer count
20,CAAAAAAGCA,0.00725 relative 10-mer count
